The supplement of paper PMC10981050
Several values for one entry are separate records, joined by “and”; a condition that tells them apart may be missing. Identical values can stand only once. Counter-ions that a name gives are not always drawn.

Tests used:
Test in all cases: cell viability relative to vehicle control; higher = less cytotoxic
Settings in all cases: 10 µM
K562 = system: K562
Summary of the method: (§1)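 Mutant clones made by CRISPR editing and their isogenic wild-type counterparts, from four leukaemia lines, were exposed to a single 10 µM dose of each library compound for 48 h. The supernatant was then removed and CellTiter-Glo luminescence was read. Viability was reported as percent of the on-plate vehicle control.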

MARIMO = system: MARIMO
Summary of the method: as §1

MOLM14 = system: MOLM14
Summary of the method: as §1

OCI-AML2 = system: OCI-AML2
Summary of the method: as §1

| Compound | cell viability (K562; SRSF2 genotype: SRSF2 P95H/wt) | cell viability (K562; SRSF2 genotype: SRSF2 wt/wt) [%] | cell viability (MARIMO; SRSF2 genotype: SRSF2 P95H/wt) [%] | cell viability (MARIMO; SRSF2 genotype: SRSF2 wt/wt) [%] | cell viability (MOLM14; SRSF2 genotype: SRSF2 P95H/wt) [%] | cell viability (MOLM14; SRSF2 genotype: SRSF2 wt/wt) [%] | cell viability (OCI-AML2; SRSF2 genotype: P95H/wt) [%] | cell viability (OCI-AML2; SRSF2 genotype: wt/wt) [%] |
| --- | --- | --- | --- | --- | --- | --- | --- | --- |
| CC(=O)O[C@H]1C[C@@H]2CC[C@@H]3[C@H](CC[C@@]4(C)[C@H]3C[C@H]([N+]3(C)CCCCC3)[C@@H]4OC(C)=O)[C@@]2(C)C[C@@H]1N1CCCCC1 [Vecuronium Bromide] | 101% and 109% | 109 | 105 | 103 | 99.8 | 101 | 111 | 109 |
| Cc1cc(C)nc(NS(=O)(=O)c2ccc(N)cc2)n1 [Sulfamethazine] | 108% and 111% | 108 | 105 | 109 | 110 | 110 | 119 | 96.2 |
| O=c1ccoc2cc(O)ccc12 [7-Hydroxy-4-chromone] | 102% and 95.6% | 93.5 | 99.1 | 104 | 98.9 | 104 | 97.1 | 96.3 |
| COC(=O)Nc1nc2cc([S+]([O-])c3ccccc3)ccc2[nH]1 (centres undefined) [Oxfendazole] | 50.5% and 57.7% | 58.5 | 55.2 | 49.4 | 70.5 | 70.4 | 80 | 78 |
| COc1cc(CO)cc(OC)c1O [4-Hydroxy-3,5-dimethoxybenzyl alcohol] | 106% and 98.2% | 100 | 102 | 107 | 99.7 | 102 | 108 | 105 |
| CC(=O)S[C@@H]1CC2=CC(=O)CC[C@]2(C)[C@H]2CC[C@@]3(C)[C@@H](CC[C@@]34CCC(=O)O4)[C@H]12 [spironolactone] | 87.8% and 90.2% | 89.7 | 78.3 | 84.5 | 90.1 | 91.5 | 90.6 | 97.9 |
| CCC1(c2c[nH]cn2)Cc2ccccc2C1 [Atipamezole hydrochloride] | 90.5% and 99.4% | 104 | 92.4 | 99.1 | 96.2 | 99.7 | 98.5 | 95.2 |
| COc1cc(S(=O)(=O)O)ccc1O [Sulfogaiacol] | 106% and 109% | 113 | 108 | 112 | 107 | 104 | 117 | 105 |
| COc1cc(C2Oc3cc([C@H]4Oc5cc(O)cc(O)c5C(=O)[C@@H]4O)ccc3OC2CO)ccc1O (some centres undefined) [Silibinin (Silybin)] | 95% and 94% | 92.2 | 97.5 | 110 | 98.8 | 98.4 | 104 | 116 |
| CN1CCN(C(=O)c2ccc(-c3ccc4c(C=O)c(O)ccc4c3)s2)CC1 | 68.3% and 74.8% | 71.6 | 66.8 | 53.4 | 73.2 | 76.8 | 72.9 | 79.5 |
| NC12CC3CC(CC(C3)C1)C2 [Amantadine hydrochloride (Symmetrel)] | 99.7% and 116% | 107 | 107 | 103 | 106 | 112 | 111 | 100 |
| CCCCN1CCCCC1C(=O)Nc1c(C)cccc1C (centres undefined) [Bupivacaine hydrochloride (Marcain)] | 92% and 102% | 98.8 | 97.7 | 103 | 98.5 | 102 | 100 | 104 |
| CN(C)C(=O)/C(C#N)=C/c1ccc(-c2nc3cnc4[nH]ccc4c3n2C2CCCCC2)o1 | 99.3% and 98.8% | 98.6 | 80.9 | 89.3 | 49.5 | 71 | 71.5 | 71.5 |
| CCOC(=O)c1ccc(N2NC(=O)C(=Cc3ccc([N+](=O)[O-])o3)C2=O)cc1 | 95.6% and 99.7% | 96 | 95.8 | 90.9 | 90.8 | 94.9 | 102 | 107 |
| CC(=O)c1ccc(NN=C(C(N)=O)C2=NC(C)(C)Cc3ccccc32)cc1 | 79.9% and 87.9% | 86.9 | 56.1 | 58.1 | 15 | 14.7 | 30.5 | 40.5 |
| C[C@@](Cc1ccc(O)c(O)c1)(NN)C(=O)O [Carbidopa] | 103% and 92.2% | 101 | 92.1 | 98.2 | 93.3 | 98.4 | 93.9 | 107 |
| NCCCCCC(=O)O | 99% and 100% | 99.6 | 101 | 98.5 | 103 | 105 | 113 | 99 |
| CCOC(=O)[C@@H](N)Cc1ccc(-c2cc(O[C@H](c3ccc(Cl)cc3-n3ccc(C)n3)C(F)(F)F)nc(N)n2)cc1 [LX1606 hippurate] | 64.2% and 52.4% | 57.2 | 68.9 | 72.7 | 14.2 | 44.5 | 4.73 | 12.2 |
| COc1cc(OC2CCN(C)CC2)ccc1Nc1ncc2c(n1)n(C1CCCC1)c(=O)n2C | 81.2% and 76.4% | 78.1 | 44.7 | 38.6 | 10.8 | 14 | 4.89 | 13.5 |
| Clc1ccc(COC(Cn2ccnc2)c2ccc(Cl)cc2Cl)c(Cl)c1 (centres undefined) [Miconazole (Monistat)] | 65.6% and 81% | 62.2 | 61.1 | 73 | 67.2 | 54.8 | 65.5 | 54.4 |
| CCN(CC)CCOC(=O)c1ccc(N)cc1 [Procaine (Novocaine) HCl] | 98.7% and 100% | 95.9 | 109 | 112 | 98.6 | 99.7 | 93.2 | 110 |
| C[C@H](O)[C@H](O)[C@@H](O)[C@@H](O)C=O [L (+)-Rhamnose Monohydrate] | 99.9% and 97.2% | 100 | 102 | 106 | 99 | 105 | 99.3 | 94.1 |
| CCCCNc1ccc(C(=O)OCCN(C)C)cc1 [Tetracaine hydrochloride (Pontocaine)] | 99.3% and 87.2% | 90.7 | 93.4 | 105 | 92.2 | 96.2 | 94 | 98.4 |
